# The source made the active and inactive calls. Unless noted, no rule for the calls is given here.
# Assays:
# [1] = system: Wnt5a (protein binding on small-molecule microarray); assay: small molecules binding Wnt5a protein – biophysical, small-molecule microarray, 635/667 nm fluorescence, primary screen (AID 1142); settings: 635 nm fluorescence, higher = more signal;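 also: fluorescence read at 667 nm with signal to noise per printed feature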
# [2] = ATP-based viability of Huh7 replicon cells – cell-based, CellTiter-Glo luminescence, basal, 48 h, cytotoxicity control for HCV replication inhibitor project, primary screen (AID 1143); settings: higher = more signal, called active from +8 up or from −8 down;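 also: Huh7 hepatoma cells carrying a hepatitis C replication reporter with no stimulus; test concentration not given here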
# [3] = Pseudomonas biofilm growth suppression – PAO1 strain, BacTiter-Glo luminescence, LB-PBS, primary screen (AID 1144); settings: P. aeruginosa PAO1 biofilm, 12 h, higher = more signal
# [4] = basal CRE-LacZ reporter activity in PC12 – cell-based, unstimulated, primary screen (AID 1145); settings: no forskolin, luminescence, 4.5 h, higher = more signal, called active from +8 up or from −8 down
# [5] = forskolin-driven CRE-LacZ activity in PC12 – cell-based, CRE-LacZ reporter, forskolin-stimulated, primary screen (AID 1146); settings: luminescence, 4.5 h, higher = more signal, called active from +8 up or from −8 down;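 also: PC12 cells with 6xCRE LacZ reporter stimulated by forskolin 10 µM; beta-galactosidase reporter signal reflecting CREB driven transcription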
# [6] = biological target: Streptavidin (Streptomyces avidinii) (UniProt P22629); assay: compounds binding control protein streptavidin – biophysical, small-molecule microarray, 635/667 nm fluorescence, artefact control for SMM compound annotation, primary screen (AID 1147); settings: higher = more signal;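 also: signal reflects streptavidin binding to arrayed compounds as a control protein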
# [7] = probe aInhba binding on compound microarray – biochemical, small-molecule microarray, 635/667 nm fluorescence, primary screen (AID 1148); settings: higher = more signal;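 also: score merges 667nm spot fluorescence with signal-to-noise for antibody binding to printed compounds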
# Torsin-1A (Homo sapiens) [8] = biological target: Torsin-1A (Homo sapiens) (UniProt O14656); assay: TOR1A wild-type binding on microarray – cell lysate, small-molecule microarray, lysate, 635/667 nm, primary screen (AID 1149); settings: COS7 hTOR1A-WT lysate, 635 nm fluorescence, higher = more signal
# Torsin-1A (Homo sapiens) [9] = biological target: Torsin-1A (Homo sapiens) (UniProt O14656); assay: torsin A mutant lysate binding on microarrays – cell lysate, small-molecule microarray, COS7 lysate, 635/667 nm fluorescence, primary screen (AID 1150); settings: COS7 hTOR1A mutant lysate, 635 nm fluorescence, higher = more signal;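 also: score pools 667 nm emission and signal to noise measuring lysate protein binding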
# [10] = system: Sonic hedgehog protein (Shh); assay: Sonic hedgehog microarray binding compounds – biochemical, small-molecule microarray, 635/667 nm fluorescence, primary screen (AID 1151); settings: 635 nm fluorescence, higher = more signal;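 also: Shh protein binding to compounds spotted on small-molecule microarray slides; score combines spot fluorescence intensity with signal-to-noise across triplicate slides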
# Chain of Torsin-1A (Homo sapiens) (O14656 whole entry, looked up): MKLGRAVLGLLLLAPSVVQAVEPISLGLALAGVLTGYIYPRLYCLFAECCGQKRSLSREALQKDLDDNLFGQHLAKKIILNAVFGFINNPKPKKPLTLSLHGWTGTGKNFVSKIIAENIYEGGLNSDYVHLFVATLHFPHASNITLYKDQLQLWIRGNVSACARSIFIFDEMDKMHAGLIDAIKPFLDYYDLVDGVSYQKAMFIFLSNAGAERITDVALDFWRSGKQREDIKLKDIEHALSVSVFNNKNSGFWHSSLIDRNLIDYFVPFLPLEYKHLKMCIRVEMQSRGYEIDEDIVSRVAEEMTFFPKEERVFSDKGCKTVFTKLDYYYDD
# Chain of Streptavidin (Streptomyces avidinii) (P22629 whole entry, looked up): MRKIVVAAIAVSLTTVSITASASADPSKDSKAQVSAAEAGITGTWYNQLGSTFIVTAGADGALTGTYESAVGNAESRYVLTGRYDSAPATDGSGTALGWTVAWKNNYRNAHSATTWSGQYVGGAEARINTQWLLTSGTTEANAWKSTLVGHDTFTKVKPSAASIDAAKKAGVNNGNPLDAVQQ
Compound,composite z-score [1],z-score [2],z-score [3],z-score [4],z-score [5],composite z-score [6],composite z-score [7],composite z-score (Torsin-1A (Homo sapiens) [8]),composite z-score (Torsin-1A (Homo sapiens) [9]),composite z-score [10]
O=C(NCCO)C1=C[C@H](Oc2ccccc2I)[C@@H](O)[C@H](N(Cc2ccco2)C(=O)Cc2ccccc2)C1,0.234,0.0266 (inactive),-0.0382 (inactive),-0.78 (inactive),0.603 (inactive),0.317,-0.202,0.303,0.0805,0.412
COc1ccc([Si](C)(C)[C@H]2[C@H](CCO)O[C@@]3(C(=O)N(Cc4ccc(N(C=O)c5ccccc5)cc4)c4ccccc43)[C@@H]2C)cc1,-0.308,-5.81 (inactive),-0.305 (inactive),1.92 (inactive),-1.24 (inactive),0.114,-0.157,-0.498,-0.074,0.399
O[C@@H](Cc1ccccc1)[C@H]1C2C=CCCC=C2CN1Cc1cccc(Cl)c1 (stereo not given in full),0.35,-1.1 (inactive),-0.829 (inactive),3.56 (inactive),2.78 (inactive),0.513,0.0173,0.739,-0.453,1.2
C=CCNC(=O)[C@@H]1[C@H]2C(=O)O[C@H](c3ccccc3)[C@H](c3ccccc3)N2[C@H](c2ccc(OCCO)cc2)[C@@]12C(=O)Nc1ccc(C#CCC(C(=O)OC)C(=O)OC)cc12,0.187,-3.86 (inactive),0.827 (inactive),0.488 (inactive),-1.19 (inactive),0.316,0.573,0.309,1.46,1.49
Cc1ccc(S[C@]2(C(=O)NCCCN(C)C)CC(=O)N(Cc3cc(C(F)(F)F)cc(C(F)(F)F)c3)[C@@H]2c2ccc(CO)cc2I)cc1,-0.116,-1.21 (inactive),0.463 (inactive),-0.994 (inactive),1.23 (inactive),-0.0724,0.172,-0.314,-0.88,-0.503
C=CCOC(=O)[C@@H]1[C@H]2C(=O)O[C@H](c3ccccc3)[C@H](c3ccccc3)N2[C@H](c2ccc(OCCOC(=O)[C@H]3C[C@H]4C(=O)N5CCC[C@H]5C(=O)N4[C@H]3c3ccc(O)cc3)cc2)[C@@]12C(=O)Nc1ccc(I)cc12,0.259,-2.3 (inactive),-0.212 (inactive),0.277 (inactive),-0.466 (inactive),-0.033,-0.0775,0.919,0.98,2.15
COCC(=C=CC[C@@H](O)c1cccc(OCCO)c1)C[C@@H](O)c1ccccn1,0.0068,0.0726 (inactive),0.786 (inactive),0.378 (inactive),-1.16 (inactive),-0.229,-0.0403,0.839,0.344,1.29
CCOC(=O)C[C@H]1[C@H](OC(=O)c2ccc(C(=O)c3ccccc3)cc2)[C@@H](NC(=O)c2ccccc2)c2cc(OCCCO)ccc2N1C(=O)Cc1ccc(OC)cc1,0.285,0.0963 (inactive),-0.0343 (inactive),2.75 (inactive),0.0836 (inactive),0.101,-0.0413,-0.0962,0.322,-0.0887
C=CCC(OC(C)=O)[C@@H]1[C@@H](N(Cc2cccc3ccccc23)C(=O)c2ccc(-c3ccccc3)cc2)c2cc(OCCCO)ccc2N1C(=O)c1ccc2ccccc2c1 (stereo not given in full),-0.0128,0.107 (inactive),-0.815 (inactive),0.222 (inactive),0.0667 (inactive),0.486,0.0816,-0.219,-0.0217,0.711
CN1C(=O)C2C=CC(C(O)C#Cc3ccccc3)N(N3CCCCC3)C2C1=O (stereo not given),1.11,0.913 (inactive),-0.686 (inactive),0.236 (inactive),-0.516 (inactive),0.762,1.1,1.27,1.79,0.841
CCc1cccc(NC(=O)O[C@H]2[C@H](OC(=O)Nc3ccccc3-c3ccccc3)[C@@H](OC(=O)Nc3ccccc3-c3ccccc3)[C@@H](OC)O[C@@H]2CO)c1,0.729,-6.04 (inactive),-0.0932 (inactive),-0.655 (inactive),-0.756 (inactive),0.751,-0.0087,1.19,1.64,0.203
C=CCOC(=O)[C@H]1[C@@H]2C(=O)O[C@@H](c3ccccc3)[C@@H](c3ccccc3)N2[C@@H](c2ccc(OCCOC(=O)[C@H]3C[C@H]4C(=O)N[C@@H](CCCCNC(C)=O)C(=O)N4[C@H]3c3ccc(O)cc3)cc2)[C@]12C(=O)Nc1ccc(I)cc12,0.413,-1.48 (inactive),0.399 (inactive),5.04 (inactive),6.74 (inactive),0.142,0.098,0.807,1.01,2.09
C=CCOC(=O)[C@H]1[C@@H]2C(=O)O[C@@H](c3ccccc3)[C@@H](c3ccccc3)N2[C@@H](c2ccc(OCCOC(=O)[C@H]3C[C@H]4C(=O)N[C@@H](CCCCN(C)C)C(=O)N4[C@H]3c3ccc(O)cc3)cc2)[C@]12C(=O)Nc1ccc(I)cc12,0.0259,-0.264 (inactive),0.549 (inactive),-0.268 (inactive),0.259 (inactive),1.23,0.135,1.94,1.33,1.96
CCCCC(CC)C(O)C1C=CC2C(=O)N(Cc3ccccc3)C(=O)C2N1n1cnnc1 (stereo not given),-0.205,-0.114 (inactive),0.999 (inactive),0.127 (inactive),0.408 (inactive),0.124,-0.166,0.17,0.606,-0.405
COC(=O)[C@@]1(Cc2ccc(OC)cc2)[C@H]2c3cc(C(=O)N(C)C)n(C)c3C[C@H]2CN1C(=O)c1ccccc1,0.485,-3.59 (inactive),0.584 (inactive),0.0041 (inactive),0.0225 (inactive),1.77,0.706,-0.0231,0.777,0.418
COc1ccc([Si](C)(C)[C@@H]2[C@@H](CC(=O)N3CCC[C@H]3CO)O[C@]3(C(=O)N(c4ccccc4)c4ccccc43)[C@H]2C)cc1,0.155,-4.58 (inactive),0.439 (inactive),-0.0815 (inactive),0.334 (inactive),0.578,0.0047,0.491,0.466,1.53
O=C1c2ccccc2[C@](Cc2ccccc2I)(C(=O)NCCN2CCOCC2)[C@H](c2ccc(CO)cc2)N1Cc1ccccc1Cl,0.66,-2.57 (inactive),0.825 (inactive),-0.0512 (inactive),-1.01 (inactive),0.851,0.62,0.442,0.244,1.43
CC(C)[Si](C#Cc1ccc(Oc2ccccc2)cc1)(O[Si](C#Cc1ccc(Oc2ccccc2)cc1)(C(C)C)C(C)C)C(C)C,0.253,0.479 (inactive),-0.614 (inactive),0.6 (inactive),-0.378 (inactive),-0.286,0.0403,0.567,0.514,1.05
Cc1ccccc1C(O)C1C=CC2C(=O)N(c3ccccc3)C(=O)C2N1Nc1ccc(C(C)C)cc1 (stereo not given),0.0944,-0.0816 (inactive),-0.481 (inactive),0.812 (inactive),0.131 (inactive),1.26,0.176,-0.0717,0.62,0.214
CO[C@H]1O[C@H](CO)[C@@H](OC(=O)Nc2ccc(Oc3ccccc3)cc2)[C@H](OC(=O)Nc2ccc3c(c2)OCO3)[C@H]1OC(=O)Nc1ccc2c(c1)OCO2,0.636,-1.48 (inactive),-0.822 (inactive),1.09 (inactive),-0.922 (inactive),0.412,0.443,0.387,0.661,1.41
COC(=O)[C@@]1(Cc2ccc(OC)cc2)[C@H]2c3cc(C(=O)N4CCCC4)n(Cc4ccc(O)c(OC)c4)c3C[C@H]2CN1C(=O)c1ccccc1,1.22,-1.28 (inactive),-0.117 (inactive),0.962 (inactive),0.549 (inactive),2.18,1.21,-0.208,0.669,-0.466
CCOC(=O)C[C@H]1[C@H](OC(=O)c2ccc(C(=O)c3ccccc3)cc2)[C@@H](NC(=O)c2ccc3ccccc3c2)c2cc(OCCCO)ccc2N1C(=O)Cc1ccc(OC)cc1,-0.354,-0.132 (inactive),-0.329 (inactive),-0.635 (inactive),-0.383 (inactive),0.271,-0.102,1.08,0.16,-0.006
C=C(CC1([C@@H](NP(=O)(c2ccccc2)c2ccccc2)[C@H]2C[C@@H]2CCCC)CC1)c1ccccc1,0.542,-3.74 (inactive),0.955 (inactive),0.4 (inactive),0.151 (inactive),1.39,0.374,0.443,0.738,-0.509
O=C(NCCN1CCOCC1)[C@@H]1c2ccccc2C(=O)N(C2CCCCC2)[C@H]1c1ccc(CO)cc1,-0.178,-0.742 (inactive),0.00698 (inactive),0.791 (inactive),-0.168 (inactive),0.254,-0.153,-0.945,-0.653,-0.908
COCCOC(=O)N1C(=O)[C@@]2(c3cc(C#CC4(O)CCCCCC4)ccc31)[C@H](c1ccc(OCCO)cc1)N1[C@H](c3ccccc3)[C@H](c3ccccc3)OC(=O)[C@H]1[C@@H]2C(=O)N1CCN(c2ncccn2)CC1,0.499,-0.922 (inactive),0.517 (inactive),0.346 (inactive),0.838 (inactive),2.07,0.0541,0.782,0.629,1.17
C[C@@]1([C@@H](NC(=O)c2ccc(-c3ccccc3)cc2)c2ccc(Cl)cc2)C[C@H]1C1CCCCC1,0.271,-1.18 (inactive),-0.123 (inactive),0.972 (inactive),0.829 (inactive),1.35,0.289,0.564,0.0484,-0.106
CC[C@@H]1C=C(C(=O)O)[C@H](c2ccc(Br)cc2)N1S(=O)(=O)c1ccc(C)cc1,-0.13,-0.141 (inactive),0.598 (inactive),0.0798 (inactive),0.472 (inactive),0.791,0.222,0.297,0.233,0.248

# Reference: PubChem BioAssay
